Assay outcomes as filed in PubChem.
HIF-2a inh = HIF-2a reporter inhibitors, primary screen, luminescence, 786-0 RCC cells; 786-0 RCC cells HIF-2a reporter, luciferase luminescence, overnight; inhibition, % at 18.8 µM; 360,000 compounds, 0.72% hits; AID 624352, 2012;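 active = inhibition of the luminescence signal of 40% or more relative to plate controls, in a single-dose primary screen at 18.75 µM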
Peg3 prom inh = Peg3 promoter-driven luciferase inhibitors, primary screen, cell-based, HeLa, luciferase luminescence; 360,000 compounds, 1.7% hits; inhibition, % at 20 µM; HeLa PEG-Prom luciferase reporter, overnight;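 active = inhibition of at least 50% at 20 µM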
CF NFkB block = inhibitors of PAF-induced NF-kB signaling, primary screen, cell-based, GFP fluorescence, uHTS. KKLEB NF-kB-GFP reporter, GFP fluorescence overnight. inhibition, % at 5 µM. 360,000 compounds, 0.86% hits. AID 588850, 2011;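 active = at least 50% inhibition at 5 µM, scaled per plate between neutral and stimulator controls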;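 also: PAF is a Pseudomonas aeruginosa culture filtrate used as stimulus; plate controls were PAF-stimulated DMSO wells for no effect and unstimulated DMSO wells for full effect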
KKLEB cytotox = cytotoxicity in KKLEB CF airway cells, primary screen, cytotoxicity control for CF NF-kB inhibitor project, cell-based, uHTS, fluorescence assay plates. activity change (cytotoxicity), % at 5 µM. AID 602141, 2011. KKLEB CF airway cells viability, ATPlite luminescence, overnight; hits give low values; cells stimulated with P. aeruginosa culture filtrate. 360,000 compounds, 0.36% hits;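 active = corrected activity change at or below -50% at 5 µM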
TWEAK-Fn14 inh = inhibitors of TWEAK-Fn14 signaling, primary screen, luciferase reporter cells, uHTS | TWEAK-stimulated Fn14 reporter cells, luciferase luminescence, 8 h | 360,000 compounds, 2% hits | inhibition, % at 10 µM; in the data active = inhibition above about 50%
TROY NFkB inh = inhibitors of TROY-driven NF-kB signaling, primary screen, Q293 LMP1-TROYcd cells, NF-kB luciferase, uHTS | inhibition, % at 10 µM | Q293 LMP1-TROYcd NF-kB luciferase reporter, 4 h | 360,000 compounds, 0.98% hits;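 active = compounds whose plate-normalised and pattern-corrected inhibition of the luciferase reporter signal at the single screening dose is 50% or more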
CF NFkB inh conf = inhibitors of PAF-induced NF-kB signaling, retest, confirmation, cell-based, GFP fluorescence, single concentration. KKLEB CF airway cells, overnight. 1,300 compounds, 64% hits. shares compounds with CF NFkB block. inhibition, % at 5 µM; in the data active = inhibition above about 40%;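 also: stimulus PAF is a Pseudomonas aeruginosa filtrate and not platelet activating factor; plate controls were DMSO wells with stimulus for no effect and unstimulated DMSO wells for full effect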
The depositor's hits bear a star; . = no result given; ! = not active in a repeat. Rows were chosen to be rich in hits. Some 4% of all compounds tested hit in one or more screens of this group.

SMILES	HIF-2a inh	Peg3 prom inh	CF NFkB block	KKLEB cytotox	TWEAK-Fn14 inh	TROY NFkB inh	CF NFkB inh conf
Cc1cc(/C=C(\C#N)C(=O)Nc2ccccc2)c(C)n1-c1cccnc1	-238	-258	14	-4	-8	-21	.
Nc1nccc(-c2ccc(-n3cnc4ccccc43)cc2)n1	-140	-127	77*	-9	53*	26	80*
Cc1ccccc1C(=O)N1CCN(c2ccc(NC(=O)CSc3ccc(Cl)cc3)cc2)CC1	15	14	61*	-10	19	46	71*
c1ccc(C2[C@H]3CN(Cc4cccnc4)[C@H](c4ccccc4)C34CC2(c2ccccc2)C4)cc1 (some centres not stated)	-19	7	53*	-19	2	-9	5
COc1ccc2cc3cc(C(=O)NCc4ccc5c(c4)OCO5)oc3nc2c1	-39	-14	-33	-1	21	-26	.
Cn1cc(CN2CCCC(C(=O)Nc3cccc(-n4cccn4)c3)C2)cn1 (configuration not stated)	5	15	-22	0	18	-13	.
C=CCOC1=CS(=O)(=O)N(Cc2ccc(Br)cc2)c2ccc(Br)cc21	-8	24	29	-33	4	10	.
COc1cccc(-c2ccc3ncnc(NCc4cc(C)cs4)c3c2)c1	12	24	71*	4	77*	42	78*
CCCCOc1cc(NCc2ccccc2)c2ncn(C(C)C)c2c1	1	10	60*	-8	10	12	22
c1ccc(CNc2ncnc3scc(-c4cccs4)c23)nc1	30	30	52*	-6	49	43	35
COc1cc(NC(=O)c2csc(-c3ccncc3)n2)cc(C(=O)Nc2cccc(C(F)(F)F)c2)c1	-19	50	57*!	11	22	15	71*
O=C(Nc1ccc(NC(=O)c2ccccn2)cc1)C(=O)Nc1ccc2c(c1)OCCO2	-15	-16	55*	-47	-36	-5	11
C#Cc1cccc(Nc2nc(NC(C)C)nc3ccsc23)c1	22	39	50*	-20	53*	32	36
C=C(C)[C@@H]1CCC2(C(=O)O)CC[C@]3(C)[C@H](CC[C@@H]4[C@@]5(C)CCC(=O)C(C)(C)[C@@H]5CC[C@]43C)[C@@H]12 (some centres not stated)	8	8	63*	-17	51*	-4	64*
Cc1ccc(C(=O)NC2CCCc3ccccc32)cc1[N+](=O)[O-] (configuration not stated)	-23	3	16	2	-6	-16	.
CSc1nc(N)n2nc(-c3ccc(Cl)cc3)cc2n1	-274	-278	-48	-5	-26	-44	.
COc1ccc(-c2cn[nH]c2C)cc1	8	-2	53*	-18	-17	17	11
O=[N+]([O-])c1ccc2ncnc(N3CCN(Cc4ccc5c(c4)OCO5)CC3)c2c1	11	12	68*	10	78*	46	85*
Cc1ccc(-c2ccc(CN3C(C(C)C)C(=O)N(Cc4cn(Cc5ccco5)nn4)CCS3(=O)=O)cc2)cc1 (configuration not stated)	26	56*	69*	-20	26	15	39
COc1nc(-c2ccc(C)cc2)ccc1-c1noc(-c2cccnc2)n1	-6	-14	53*	-32	0	-8	19
C[C@@]12CCC=C[C@H]1[C@H](c1ccc(C(F)(F)F)cc1)N(Cc1ccccc1)C2=O	20	19	58*	-14	-18	-14	39
Cc1cc(-c2csc(NC(=O)c3ccc(S(=O)(=O)N(C)C)cc3)n2)c(C)n1-c1ccccc1	23	37	-5	8	17	-10	.
Cc1ccc(C(=O)c2cnc3ccccc3c2-c2ccccc2)cc1	17	19	70*	-17	33	31	38
COc1cc(C2c3cc4c(cc3C3OC(=O)C2C3CO)OCO4)cc(OC)c1OC (configuration not stated)	24	-1	53*	-37	-18	18	75*
CN(C)c1nc(Nc2ccccc2)nc(N(C)C)n1	-14	1	9	-2	-11	-43	.
Nc1ccn(C2C=CC(CO)O2)c(=O)n1 (configuration not stated)	2	.	.	.	-10	-16	.
